Results published in PubChem BioAssay.
Calls of active or inactive are those of the source.

Assays:
[1] = binders of probe aFSTL3 on microarray, primary screen, stem cell growth factor project, biochemical, small-molecule microarray, fluorescence 635/667 (AID 1064); conditions: higher = more signal;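 also: measures binding of the biotinylated anti-FSTL3 antibody to printed compounds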
[2] = binders from COS7 lysate, DM2A8 probe, primary screen, torsin A project, cell lysate, small-molecule microarray, fluorescence 635/667 (AID 1065); conditions: higher = more signal, COS7 lysate expressing mutant human TOR1A
[3] = binders of probe aFGF2 on microarray, primary screen, stem cell growth factor project, biochemical, small-molecule microarray, fluorescence 635/667 (AID 1067); conditions: higher = more signal;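 also: measures binding of biotinylated aFGF2 protein to printed compounds on slides; z-score merges feature fluorescence and signal-to-noise across triplicate slides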
[4] = binders of probe aFGF10 on microarray, primary screen, stem cell growth factor project, biochemical, small-molecule microarray, fluorescence 635/667 (AID 1071); conditions: higher = more signal;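 also: score merges 667 nm spot intensity and signal to noise from triplicate slides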
[5] = molecular target: Neurogenic locus notch homolog protein 2 (Homo sapiens) (UniProt Q04721); test: Notch2 binders on small-molecule microarrays, primary screen, biochemical, small-molecule microarray, 635 nm fluorescence, stem cell growth factors (AID 1073); conditions: Notch2 binding, higher = more signal
Neurogenic locus notch homolog protein 2 (Homo sapiens), sequence (Q04721 whole entry, looked up, canonical isoform): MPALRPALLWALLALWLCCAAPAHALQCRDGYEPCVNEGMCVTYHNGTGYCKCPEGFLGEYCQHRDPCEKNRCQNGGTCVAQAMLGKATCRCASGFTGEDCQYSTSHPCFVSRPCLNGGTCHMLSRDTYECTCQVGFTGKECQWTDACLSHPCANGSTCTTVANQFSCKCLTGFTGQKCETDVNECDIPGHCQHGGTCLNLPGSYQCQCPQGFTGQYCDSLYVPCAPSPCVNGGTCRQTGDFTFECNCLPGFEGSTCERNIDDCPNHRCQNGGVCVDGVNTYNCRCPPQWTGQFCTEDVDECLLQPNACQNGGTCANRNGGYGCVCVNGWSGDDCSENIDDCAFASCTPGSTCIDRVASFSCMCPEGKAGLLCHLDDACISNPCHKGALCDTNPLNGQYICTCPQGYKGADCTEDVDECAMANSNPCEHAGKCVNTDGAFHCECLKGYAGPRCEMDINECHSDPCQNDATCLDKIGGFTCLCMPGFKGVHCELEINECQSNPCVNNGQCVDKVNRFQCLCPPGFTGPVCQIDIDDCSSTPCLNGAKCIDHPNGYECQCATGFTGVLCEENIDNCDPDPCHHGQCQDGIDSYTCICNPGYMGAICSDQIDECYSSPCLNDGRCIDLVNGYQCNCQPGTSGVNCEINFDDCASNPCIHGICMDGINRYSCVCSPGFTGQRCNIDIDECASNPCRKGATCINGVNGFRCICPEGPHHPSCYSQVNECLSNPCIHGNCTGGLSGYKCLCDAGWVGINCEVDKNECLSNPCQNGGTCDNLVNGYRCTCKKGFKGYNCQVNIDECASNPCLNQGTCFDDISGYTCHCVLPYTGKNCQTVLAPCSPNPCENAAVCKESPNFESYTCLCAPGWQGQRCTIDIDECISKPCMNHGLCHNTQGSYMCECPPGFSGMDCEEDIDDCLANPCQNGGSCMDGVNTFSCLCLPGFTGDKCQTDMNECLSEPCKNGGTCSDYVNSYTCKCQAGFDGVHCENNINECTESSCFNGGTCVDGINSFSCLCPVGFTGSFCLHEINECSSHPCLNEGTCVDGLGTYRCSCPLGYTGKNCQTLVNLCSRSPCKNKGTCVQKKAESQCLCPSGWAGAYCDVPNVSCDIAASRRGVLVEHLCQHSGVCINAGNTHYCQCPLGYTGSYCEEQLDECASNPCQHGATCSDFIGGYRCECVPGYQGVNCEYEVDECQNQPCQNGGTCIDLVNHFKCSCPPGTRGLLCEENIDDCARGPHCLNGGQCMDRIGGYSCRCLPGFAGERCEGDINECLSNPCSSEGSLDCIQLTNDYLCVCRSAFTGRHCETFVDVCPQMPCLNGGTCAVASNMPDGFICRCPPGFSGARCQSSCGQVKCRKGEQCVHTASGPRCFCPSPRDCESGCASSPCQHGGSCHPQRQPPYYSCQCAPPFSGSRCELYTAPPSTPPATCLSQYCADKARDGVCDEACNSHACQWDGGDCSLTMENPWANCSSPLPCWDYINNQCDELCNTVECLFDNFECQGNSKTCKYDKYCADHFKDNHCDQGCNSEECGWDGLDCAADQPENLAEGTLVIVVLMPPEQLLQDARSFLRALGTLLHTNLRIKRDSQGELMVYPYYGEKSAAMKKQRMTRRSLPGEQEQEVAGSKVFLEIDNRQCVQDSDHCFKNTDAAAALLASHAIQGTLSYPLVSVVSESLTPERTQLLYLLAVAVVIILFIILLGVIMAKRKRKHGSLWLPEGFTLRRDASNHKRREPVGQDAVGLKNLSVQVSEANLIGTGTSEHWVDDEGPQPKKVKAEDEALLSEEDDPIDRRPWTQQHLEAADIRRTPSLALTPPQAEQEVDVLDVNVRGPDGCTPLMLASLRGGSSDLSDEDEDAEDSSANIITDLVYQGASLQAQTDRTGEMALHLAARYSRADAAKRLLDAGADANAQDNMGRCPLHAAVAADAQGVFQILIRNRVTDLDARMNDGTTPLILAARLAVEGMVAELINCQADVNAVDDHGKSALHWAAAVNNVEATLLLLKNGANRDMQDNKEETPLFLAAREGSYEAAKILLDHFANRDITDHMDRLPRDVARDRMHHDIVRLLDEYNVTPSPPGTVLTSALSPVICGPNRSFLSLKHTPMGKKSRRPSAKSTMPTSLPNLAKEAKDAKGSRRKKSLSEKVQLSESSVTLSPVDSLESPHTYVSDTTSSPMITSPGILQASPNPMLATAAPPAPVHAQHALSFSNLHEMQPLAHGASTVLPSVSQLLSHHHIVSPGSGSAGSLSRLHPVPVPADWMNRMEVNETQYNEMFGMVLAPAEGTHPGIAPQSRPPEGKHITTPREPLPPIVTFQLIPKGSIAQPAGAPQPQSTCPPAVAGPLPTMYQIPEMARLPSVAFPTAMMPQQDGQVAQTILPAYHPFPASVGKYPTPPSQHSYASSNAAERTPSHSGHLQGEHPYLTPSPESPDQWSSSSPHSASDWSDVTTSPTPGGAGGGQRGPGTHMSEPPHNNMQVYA

[6] = molecular target: Pro-neuregulin-1, membrane-bound isoform (Homo sapiens) (UniProt Q02297); test: NRG1 binders on small-molecule microarrays, primary screen, psychiatric disease protein project, biochemical, small-molecule microarray, fluorescence 635/667 (AID 1075); conditions: NRG1 binding, 635 nm fluorescence, higher = more signal;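 also: score combines 667 nm spot fluorescence with signal to noise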
Pro-neuregulin-1, membrane-bound isoform (Homo sapiens), sequence (Q02297 whole entry, looked up, the tested form may be a part, canonical isoform): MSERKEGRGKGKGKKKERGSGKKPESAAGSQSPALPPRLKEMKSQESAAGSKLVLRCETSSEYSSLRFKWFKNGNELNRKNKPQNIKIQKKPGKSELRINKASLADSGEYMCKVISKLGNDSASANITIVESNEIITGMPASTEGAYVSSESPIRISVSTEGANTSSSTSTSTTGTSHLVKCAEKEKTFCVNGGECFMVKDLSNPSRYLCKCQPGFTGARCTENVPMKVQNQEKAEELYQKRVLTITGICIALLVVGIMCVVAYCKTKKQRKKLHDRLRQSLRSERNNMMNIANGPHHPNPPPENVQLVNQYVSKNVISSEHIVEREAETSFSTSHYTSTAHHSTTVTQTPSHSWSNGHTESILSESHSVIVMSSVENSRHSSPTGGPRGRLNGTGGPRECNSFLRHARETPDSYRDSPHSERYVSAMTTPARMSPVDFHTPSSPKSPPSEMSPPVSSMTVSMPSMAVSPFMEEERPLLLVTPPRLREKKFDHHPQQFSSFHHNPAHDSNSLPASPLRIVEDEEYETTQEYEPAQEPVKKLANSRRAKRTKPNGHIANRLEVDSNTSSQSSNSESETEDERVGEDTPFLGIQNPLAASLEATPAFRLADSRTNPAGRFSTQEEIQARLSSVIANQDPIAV

[7] = test system: Neuregulin-1 EGF-like domain; test: binders of neuregulin-1 EGF-like domain, primary screen, biochemical, small-molecule microarray, 635 nm fluorescence (AID 1081); conditions: small-molecule microarray binding, higher = more signal;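 also: binding of the protein to compounds printed on small-molecule microarray slides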
[8] = FRG1 promoter luciferase signal modulators, primary screen, FRG1 inhibition for FSHD, cell-based, C2C12 myotubes, firefly/Renilla luciferase, luminescence (AID 1084); conditions: higher = more signal, called active from +8 up or from −8 down
[9] = binders of probe aFST on microarray, primary screen, stem cell growth factor project, biochemical, small-molecule microarray, fluorescence 635/667 (AID 1086); conditions: higher = more signal;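 also: score merges 667 nm fluorescence with signal-to-noise of each printed compound spot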
[10] = binders of probe aHhip on microarray, primary screen, stem cell growth factor project, biochemical, small-molecule microarray, fluorescence 635/667 (AID 1087); conditions: higher = more signal;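 also: score merges spot fluorescence at 667nm with spot signal to noise ratio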
[11] = test system: PRMT1 (protein arginine N-methyltransferase 1); test: PRMT1 binders on small-molecule microarrays, primary screen, biochemical, small-molecule microarray, 635 nm fluorescence (AID 1088); conditions: small-molecule microarray binding, higher = more signal;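 also: binding of Prmt1 protein to compounds spotted on small-molecule microarray slides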
[12] = yeast growth modulation, basal conditions, primary screen, YJM789 clinical isolate, OD600, 24 h (AID 1089);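 also: growth of clinical yeast isolate S. cerevisiae YJM 789 seeded 1000 cells per well; test concentration not given here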; conditions: S. cerevisiae YJM789 growth, higher = more signal, called active from +8 up or from −8 down
[13] = fission yeast growth modulation, primary screen, strain 972, OD600, 24 h, no modulator (AID 1090);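 also: basal condition with compound alone and no growth modifier present; test concentration not given here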; conditions: S. pombe 972 growth, higher = more signal, called active from +8 up or from −8 down
[14] = S. cerevisiae growth modulation with rapamycin, primary screen, strain BY4716, OD600, 96 h (AID 1091); conditions: higher = more signal, called active from +8 up or from −8 down; also: test concentration not given here
[15] = molecular target: Torsin-1A-interacting protein 2 (Homo sapiens) (UniProt Q8NFQ8); test: LULL1 binders on small-molecule microarray, primary screen, cell lysate, human LULL1 lysate, 635/667 nm fluorescence (AID 1092); conditions: hLULL1 lysate binding, 635 nm fluorescence, higher = more signal;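 also: probe is lysate of COS7 cells overexpressing human LULL1; score merges per-feature 667 nm fluorescence with signal-to-noise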
Torsin-1A-interacting protein 2 (Homo sapiens), sequence (Q8NFQ8 whole entry, looked up): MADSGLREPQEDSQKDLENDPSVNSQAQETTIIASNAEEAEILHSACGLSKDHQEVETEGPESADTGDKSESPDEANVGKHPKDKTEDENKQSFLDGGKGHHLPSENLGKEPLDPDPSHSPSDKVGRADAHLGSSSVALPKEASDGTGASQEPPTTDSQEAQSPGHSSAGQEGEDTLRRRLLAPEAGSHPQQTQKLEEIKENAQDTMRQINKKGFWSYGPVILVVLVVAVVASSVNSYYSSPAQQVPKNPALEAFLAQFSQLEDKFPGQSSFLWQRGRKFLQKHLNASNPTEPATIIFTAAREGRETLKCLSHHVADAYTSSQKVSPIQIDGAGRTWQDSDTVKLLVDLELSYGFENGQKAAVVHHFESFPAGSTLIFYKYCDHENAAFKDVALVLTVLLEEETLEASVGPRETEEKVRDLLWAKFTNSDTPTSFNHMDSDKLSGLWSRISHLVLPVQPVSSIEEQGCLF

[16] = E. coli growth modulation, two-sided OD650, primary screen, E. coli filamentation project, strain DRC41, 24 h (AID 1093); conditions: OD650, 24 h, higher = more signal, called active from +8 up or from −8 down;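 also: MC1000 strain lacking acrAB efflux and sulA so SOS filamentation is blocked; test concentration not given here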
[17] = small-molecule microarray binders of probe aLefty2, primary screen, biochemical, biotinylated probe, 635/667 nm fluorescence (AID 1094); conditions: higher = more signal;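 also: score merges spot fluorescence near 667 nm with spot signal-to-noise ratio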
[18] = test system: Noggin (protein binding on small-molecule microarray); test: Noggin binders on small-molecule microarray, primary screen, biochemical, 635/667 nm fluorescence (AID 1095); conditions: 635 nm fluorescence, higher = more signal;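 also: score merges 667 nm feature fluorescence with signal to noise over triplicate slides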
[19] = molecular target: Neurogenic locus notch homolog protein 3 (Homo sapiens) (UniProt Q9UM47); test: NOTCH3 binders on small-molecule microarray, primary screen, biochemical, 635/667 nm fluorescence (AID 1096); conditions: NOTCH3 binding, 635 nm fluorescence, higher = more signal
[20] = small-molecule microarray binders of probe aEGFR, primary screen, biochemical, biotinylated probe, 635/667 nm fluorescence (AID 1097); conditions: higher = more signal;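 also: probe is a biotinylated anti-EGFR antibody binding compounds printed on slides; score combines fluorescence near 667 nm and signal to noise of each spot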

SMILES | composite z-score [1] | composite z-score [2] | composite z-score [3] | composite z-score [4] | composite z-score [5] | composite z-score [6] | composite z-score [7] | z-score [8] | composite z-score [9] | composite z-score [10] | composite z-score [11] | z-score [12] | z-score [13] | z-score [14] | composite z-score [15] | z-score [16] | composite z-score [17] | composite z-score [18] | composite z-score [19] | composite z-score [20]
C=CCN1C(=O)[C@@]2(O[C@@H](CCO)[C@H]([Si](C)(C)c3ccc(OC)cc3)[C@H]2C)c2cc(N3CCCCC3=O)ccc21 | -0.217 | 0.504 | -0.0415 | 0.268 | 0.704 | 1.12 | 1.14 | -1.11 (inactive) | 0.2 | 0.0373 | 1.55 | 0.451 (inactive) | 0.215 (inactive) | 1.81 (inactive) | 2.24 | 0.649 (inactive) | -0.157 | 1.19 | 0.868 | -0.0662
CCCC1(C(=O)OC)C=C2C(=C(C(C)C)C(=O)C2C)CN1 (stereo not given) | 0.578 | -0.241 | -0.133 | -0.397 | -0.052 | 0.688 | -0.15 | 1.89 (inactive) | -0.0967 | -0.0645 | -1.32 | 0.128 (inactive) | 0.0695 (inactive) | 0.767 (inactive) | 0.268 | -1.24 (inactive) | 0.115 | -0.797 | -0.493 | -0.146
CC(C)c1ccc(NN2C(C(O)C3CCCCC3)C=CC3C(=O)N(c4ccccc4)C(=O)C32)cc1 (stereo not given) | 0.249 | 0.333 | 0.224 | 0.509 | 1.6 | 1.22 | 1 | -1.09 (inactive) | 1.62 | 0.142 | 1.02 | 0.487 (inactive) | 0.361 (inactive) | -0.287 (inactive) | 3.07 | -1.23 (inactive) | 0.0779 | -0.0338 | 1.03 | 0.168
[N-]=[N+]=Nc1ccccc1C[C@@]1(C(=O)NCc2ccccc2)N=C(c2ccc(OCCCO)cc2)O[C@@H]1c1ccccc1 | 0.584 | 0.405 | 0.0421 | 1.05 | 1.46 | 0.794 | 0.747 | -2.86 (inactive) | 0.838 | -0.0296 | 1.54 | -1.27 (inactive) | 0.326 (inactive) | 5.57 (inactive) | 3.02 | 0.594 (inactive) | 0.271 | 0.922 | 1.03 | 0.1
COCCOC(=O)N1C(=O)[C@@]2(c3cc(C#CCC(C(=O)OC)C(=O)OC)ccc31)[C@H](c1ccc(O)cc1)N1[C@H](c3ccccc3)[C@H](c3ccccc3)OC(=O)[C@H]1[C@@H]2C(=O)N1CCc2cc(OC)c(OC)cc2C1 | 0.0804 | 0.838 | -0.0538 | 0.818 | 1.21 | 1.04 | 1.14 | 0.336 (inactive) | 0.186 | 0.224 | 1.54 | 0.344 (inactive) | -1.01 (inactive) | 0.157 (inactive) | 2.56 | 0.794 (inactive) | -0.103 | 1.12 | 0.8 | 0.0353
CN1C2C=C(c3ccc(CO)cc3)C(C3C(=O)N(C(N)=O)C(=O)C32)C1C1CC1 (stereo not given) | -0.153 | 0.103 | -0.146 | -0.0401 | -0.161 | 0.0413 | 0.663 | 0.567 (inactive) | -0.0595 | -0.201 | 0.132 | -1.07 (inactive) | -0.257 (inactive) | 1.2 (inactive) | -0.0967 | 0.214 (inactive) | -0.178 | -0.4 | -0.607 | -0.201
C=CCNC(=O)[C@@H]1[C@H]2C(=O)O[C@H](c3ccccc3)[C@H](c3ccccc3)N2[C@H](c2ccc(O)cc2)[C@@]12C(=O)N(C(=O)OCCOC)c1ccc(C#CCC(C(=O)OC)C(=O)OC)cc12 | -0.292 | 1.27 | 0.048 | 0.769 | 1.14 | 0.946 | 1.18 | -0.614 (inactive) | 0.884 | 0.0266 | 1.5 | 1.03 (inactive) | 0.405 (inactive) | 0.624 (inactive) | 2.11 | 1.19 (inactive) | -0.156 | 1.03 | 0.959 | -0.027
CO[C@H]1O[C@H](CO)[C@@H](OC(=O)Nc2cccc(F)c2)[C@H](OC(=O)Nc2ccc3c(c2)OCO3)[C@@H]1OC(=O)Nc1ccc2c(c1)OCO2 | -0.0407 | 0.786 | 0.112 | 0.959 | 1.46 | 1.25 | 1.27 | 4 (inactive) | 0.986 | 0.21 | 1.53 | 1.79 (inactive) | 1.24 (inactive) | 7.48 (inactive) | 3.48 | -0.0741 (inactive) | 0.126 | 0.691 | 1.08 | -0.039
CC(C)c1ccc(NN2C(C(O)c3ccccc3)C=CC3C(=O)N(c4ccccc4)C(=O)C32)cc1 (stereo not given) | 0.744 | 0.141 | 0.117 | 0.885 | 1.42 | 0.905 | 0.793 | 1.47 (inactive) | 1.13 | -0.265 | 0.787 | 1.54 (inactive) | -0.0469 (inactive) | 0.209 (inactive) | 2.88 | -0.213 (inactive) | 0.142 | -0.621 | 1.11 | 0.198
CC(C)C[C@@H]1NC(=O)[C@@H]2C[C@H](C(=O)NCCCCCNC(=O)CS)[C@H](c3ccc(O)cc3)N2C1=O | 0.0099 | 1.8 | -0.0986 | -0.435 | 0.0232 | 1.75 | 1.17 | 2.98 (inactive) | -0.265 | -0.0994 | 1.16 | -2.18 (inactive) | 0.0046 (inactive) | -1.65 (inactive) | 2.21 | 1.52 (inactive) | -0.0437 | 0.73 | 0.313 | -0.0493
